# Laboratory results taken from PubChem BioAssay (EPA / NIEHS).
# Records with an inconclusive call do not appear. The source made the active and inactive calls. The calls were made as follows: active = hit-call score of the fitted dose curve at least 0.9, where 1 is the maximum; inconclusive = response in the unintended direction; inactive = score below 0.9.
# Assays:
# [1] = biological target: human Mitogen-Activated Protein Kinase 1 (MAPK 1), MAPK1 (gene 5594) (UniProt P28482); experiment: NVS_ENZ_hMAPK1: NovaScreen (NVS) Enzymatic Assay for human Mitogen-Activated Protein Kinase 1 (MAPK 1) (AID 2283175)
# Method in brief: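 Cell-free recombinant human MAPK1 enzymatic assay, fluorescence/electrophoretic mobility shift read at 1 h; loss of signal vs DMSO. Primary screen in duplicate at 25 uM; actives (e.g. ≥30% inhibition) run as concentration-response up to 50 uM.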
# [2] = biological target: human MAP Kinase-Activated Protein Kinase 2 (MAPKAPK2), MAPKAPK2 (gene 9261) (UniProt P49137); experiment: NVS_ENZ_hMAPKAPK2: NovaScreen (NVS) Enzymatic Assay for human MAP Kinase-Activated Protein Kinase 2 (MAPKAPK2) (AID 2283178)
# Method in brief: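 Chemicals screened in duplicate at 25 uM, then to 50 uM top concentration in concentration-response, against recombinant human MAPKAPK2; substrate conversion read 1 hr post-dosing by fluorescence after electrophoretic mobility-shift separation, loss-of-signal relative to DMSO.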
# [3] = biological target: human Phosphodiesterase 4A1 (PDE4A1), PDE4A (gene 5141) (UniProt P27815); experiment: NVS_ENZ_hPDE4A1: NovaScreen (NVS) Enzymatic Assay for human Phosphodiesterase 4A1 (PDE4A1) (AID 2283191)
# Method in brief: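 Fluorescent substrate turnover by recombinant PDE4A1 read after 1 h by mobility-shift separation. Primary duplicate screen at 25 uM; hits retested in concentration series with a 50 uM maximum, relative to DMSO.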
# [4] = biological target: human Phosphodiesterase 5 (PDE5), PDE5A (gene 8654) (UniProt O76074); experiment: NVS_ENZ_hPDE5: NovaScreen (NVS) Enzymatic Assay for human Phosphodiesterase 5 (PDE5) (AID 2283194)
# Method in brief: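 Screening began in duplicate at 25 uM, with actives taken into concentration-response. Enzyme activity of recombinant PDE5 toward its substrate was measured at 1 h by fluorescence mobility-shift detection, relative to DMSO controls.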
# [5] = biological target: Collagenase 3 (Homo sapiens) (UniProt P45452); experiment: NVS_ENZ_hMMP13: NovaScreen (NVS) Enzymatic Assay for human Matrix Metalloproteinase-13 (MMP13) (AID 2283182)
# Method in brief: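 Recombinant MMP13 cleaving fluorescent substrate, cell-free, measured 1 h after dosing. Primary duplicate screen at 25 uM; actives tested in concentration-response up to 50 uM; loss of signal relative to DMSO.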
# [6] = biological target: Histone deacetylase 3 (Homo sapiens) (UniProt O15379); experiment: NVS_ENZ_hHDAC3: NovaScreen (NVS) Enzymatic Assay for human Histone Deacetylase 3 (HDAC3) (AID 2283163)
# Method in brief: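 Cell-free enzyme format: loss of fluorescent product after mobility-shift separation, 1 h incubation, recombinant human HDAC3. Single 25 uM duplicate screen first, then concentration series to a 50 uM top for hits; DMSO as baseline.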
# [7] = biological target: Protein deacetylase HDAC6 (Homo sapiens) (UniProt Q9UBN7); experiment: NVS_ENZ_hHDAC6: NovaScreen (NVS) Enzymatic Assay for human Histone Deacetylase 6 (HDAC6) (AID 2283164)
# Method in brief: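 Concentration-response runs up to 50 uM followed a duplicate 25 uM single-point screen. Deacetylase activity of recombinant human HDAC6 read by fluorescence after 1 h, with mobility-shift separation of substrate and product; DMSO as baseline.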
# [8] = biological target: human c-Jun N-terminal Kinases (JNK2), MAPK9 (gene 5601) (UniProt P45984); experiment: NVS_ENZ_hJNK2: NovaScreen (NVS) Enzymatic Assay for human c-Jun N-terminal Kinases (JNK2) (AID 2283171)
# Method in brief: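 Chemicals first tested in duplicate at 25 uM, then in singleton concentration series up to 50 uM, against extracted JNK2 enzyme. Activity loss read by fluorescence with mobility-shift separation 1 h post-dose; DMSO baseline.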
# [9] = biological target: human Matrix Metalloproteinase-7 (MMP7), MMP7 (gene 4316) (UniProt P09237); experiment: NVS_ENZ_hMMP7: NovaScreen (NVS) Enzymatic Assay for human Matrix Metalloproteinase-7 (MMP7) (AID 2283183)
# Method in brief: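 Compounds first tested at 25 uM in duplicate, then at up to 50 uM in concentration series if active. Protease activity measured by fluorescence intensity 1 h after dosing, with fitting relative to DMSO.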
# [10] = biological target: human Matrix Metalloproteinase-3 (MMP3), MMP3 (gene 4314) (UniProt P08254); experiment: NVS_ENZ_hMMP3: NovaScreen (NVS) Enzymatic Assay for human Matrix Metalloproteinase-3 (MMP3) (AID 2283185)
# Method in brief: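 Fluorescent substrate turnover by recombinant MMP3 read after 1 h, signal loss scored against DMSO. Compounds first run in duplicate at 25 uM single dose, then actives confirmed by concentration series.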
# [11] = biological target: human Matrix Metalloproteinase-2 (MMP2), MMP2 (gene 4313) (UniProt P08253); experiment: NVS_ENZ_hMMP2: NovaScreen (NVS) Enzymatic Assay for human Matrix Metalloproteinase-2 (MMP2) (AID 2283184)
# Method in brief: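 Compounds first screened in duplicate at a single 25 uM, with actives followed up in concentration series. Recombinant human MMP2 cleaves a fluorogenic substrate; fluorescence taken at 1 h, inhibition fitted relative to DMSO.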
# [12] = biological target: human Matrix Metalloproteinase-9 (MMP9), MMP9 (gene 4318) (UniProt P14780); experiment: NVS_ENZ_hMMP9: NovaScreen (NVS) Enzymatic Assay for human Matrix Metalloproteinase-9 (MMP9) (AID 2283190);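 also: cell-free recombinant MMP9 protease activity read by fluorescent substrate signal; active means inhibition seen as loss of fluorescence signal versus DMSO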
# Method in brief: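 Cell-free fluorescence-intensity enzyme activity assay using extracted protein, read 1 h after dosing. Loss of signal versus DMSO baseline indicates inhibition; primary screen in duplicate at 25 uM, actives followed up in concentration series.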
# [13] = biological target: Mitogen-activated protein kinase 3 (Homo sapiens) (UniProt P27361); experiment: NVS_ENZ_hMAPK3: NovaScreen (NVS) Enzymatic Assay for human Mitogen-Activated Protein Kinase 3 (MAPK 3) (AID 2283177)
# Method in brief: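 Chemicals were first tested in duplicate at 25 uM, with hits re-run as concentration series (max 50 uM). Recombinant enzyme activity, measured 1 h post-dose in a cell-free format, was read by fluorescence/mobility shift relative to DMSO.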
# [14] = biological target: Glycogen synthase kinase-3 beta (Homo sapiens) (UniProt P49841); experiment: NVS_ENZ_hGSK3b: NovaScreen (NVS) Enzymatic Assay for human Glycogen Synthase Kinase-3 beta (GSK3b) (AID 2283165)
# Method in brief: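 Recombinant enzyme with specific fluorescent substrate, 1 h, product separated by electrophoretic mobility shift. Primary duplicate screen at 25 uM; actives (e.g. 30% inhibition) followed in singleton concentration-response to 50 uM. Signal loss fitted versus DMSO.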
# PPP2CA (gene 5515) = PPP2CA (gene 5515) (UniProt P67775); experiment: NVS_ENZ_hPPP2CA: NovaScreen (NVS) Enzymatic Assay for human Protein Phosphatase 2 Aatalytic subunit Alpha (PPP2CA) (AID 2283199)
# Method in brief: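 Cell-free phosphatase activity: fluorescent substrate turnover by recombinant human enzyme, resolved by mobility shift at 1.33 h. Compounds passing the 25 uM duplicate primary screen were rerun in singleton series with a 50 uM top concentration.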
# [15] = biological target: human Phosphoinositide 3-kinase alpha (PI3Ka), PIK3CA (gene 5290) (UniProt P42336); experiment: NVS_ENZ_hPI3Ka: NovaScreen (NVS) Enzymatic Assay for human Phosphoinositide 3-kinase alpha (PI3Ka) (AID 2283196)
# Method in brief: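 Enzyme activity as fluorescence after mobility-shift separation of substrate and product, 1 h reaction, recombinant human PI3Kα; concentration-response to 50 uM max for chemicals passing a 25 uM duplicate screen.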
# [16] = biological target: human LYN Proto-Oncogene, Src family Tyrosine Kinase (LynA), LYN (gene 4067) (UniProt P07948); experiment: NVS_ENZ_hLynA: NovaScreen (NVS) Enzymatic Assay for human LYN Proto-Oncogene, Src family Tyrosine Kinase (LynA) (AID 2283173)
# Method in brief: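 Recombinant kinase with fluorescent substrate; product separated from substrate by electrophoretic mobility shift and read 1 h after dosing. Duplicate screen at 25 uM, then concentration-response up to 50 uM; activity scored as signal loss against DMSO.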
# [17] = biological target: human MET Proto-Oncogene, Receptor Tyrosine Kinase (MET), MET (gene 4233) (UniProt P08581); experiment: NVS_ENZ_hMet: NovaScreen (NVS) Enzymatic Assay for human MET Proto-Oncogene, Receptor Tyrosine Kinase (MET) (AID 2283180)
# Method in brief: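 Hits from a 25 uM duplicate screen were retested in concentration series up to 50 uM. Enzyme activity was measured by fluorescence after electrophoretic separation of product from substrate, 1 h after compound addition, relative to DMSO.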
# [18] = biological target: human Janus Kinase 2 (Jak2), JAK2 (gene 3717) (UniProt O60674); experiment: NVS_ENZ_hJak2: NovaScreen (NVS) Enzymatic Assay for human Janus Kinase 2 (Jak2) (AID 2283169)
# Method in brief: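 Single-point duplicate screen at 25 uM, with hits run in concentration series to a 50 uM top dose. Substrate-product separation by mobility shift with fluorescence detection, 1 h post-dosing; DMSO baseline.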
# [19] = biological target: human NIMA (Never In Mitosis Gene A)-Related Kinase 2 (NEK2), NEK2 (gene 4751) (UniProt P51955); experiment: NVS_ENZ_hNEK2: NovaScreen (NVS) Enzymatic Assay for human NIMA (Never In Mitosis Gene A)-Related Kinase 2 (NEK2) (AID 2283188)
# Method in brief: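 Compounds were first screened in duplicate at 25 uM, with actives followed up in concentration series. Recombinant NEK2 activity, cell-free, was read 1 h after dosing by fluorescence intensity after mobility-shift separation. Signal loss was scored against DMSO.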
# Sequence of human Phosphodiesterase 4A1 (PDE4A1), PDE4A (gene 5141) (P27815 whole entry, looked up): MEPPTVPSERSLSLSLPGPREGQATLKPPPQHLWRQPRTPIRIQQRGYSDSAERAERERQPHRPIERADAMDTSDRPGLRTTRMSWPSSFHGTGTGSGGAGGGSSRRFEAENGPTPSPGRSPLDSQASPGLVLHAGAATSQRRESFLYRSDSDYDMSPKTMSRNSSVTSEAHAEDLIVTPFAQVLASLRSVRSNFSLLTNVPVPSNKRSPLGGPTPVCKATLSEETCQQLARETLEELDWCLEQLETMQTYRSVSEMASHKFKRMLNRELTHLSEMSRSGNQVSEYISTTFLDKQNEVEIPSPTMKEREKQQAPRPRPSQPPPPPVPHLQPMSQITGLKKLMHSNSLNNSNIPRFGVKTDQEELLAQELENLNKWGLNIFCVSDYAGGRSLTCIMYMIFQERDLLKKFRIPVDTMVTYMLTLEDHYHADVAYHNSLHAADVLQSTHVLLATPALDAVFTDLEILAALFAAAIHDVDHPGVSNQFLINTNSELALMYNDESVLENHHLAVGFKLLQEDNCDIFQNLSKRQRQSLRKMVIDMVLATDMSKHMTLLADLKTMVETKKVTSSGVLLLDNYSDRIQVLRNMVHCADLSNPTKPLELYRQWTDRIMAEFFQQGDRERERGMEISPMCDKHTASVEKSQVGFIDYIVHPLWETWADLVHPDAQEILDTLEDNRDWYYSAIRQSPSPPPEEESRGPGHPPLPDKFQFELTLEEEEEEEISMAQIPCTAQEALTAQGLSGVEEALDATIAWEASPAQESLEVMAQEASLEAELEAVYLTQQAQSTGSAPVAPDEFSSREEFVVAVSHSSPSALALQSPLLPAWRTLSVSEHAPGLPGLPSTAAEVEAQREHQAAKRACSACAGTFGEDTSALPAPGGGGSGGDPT
# Sequence of human Matrix Metalloproteinase-2 (MMP2), MMP2 (gene 4313) (P08253 whole entry, looked up): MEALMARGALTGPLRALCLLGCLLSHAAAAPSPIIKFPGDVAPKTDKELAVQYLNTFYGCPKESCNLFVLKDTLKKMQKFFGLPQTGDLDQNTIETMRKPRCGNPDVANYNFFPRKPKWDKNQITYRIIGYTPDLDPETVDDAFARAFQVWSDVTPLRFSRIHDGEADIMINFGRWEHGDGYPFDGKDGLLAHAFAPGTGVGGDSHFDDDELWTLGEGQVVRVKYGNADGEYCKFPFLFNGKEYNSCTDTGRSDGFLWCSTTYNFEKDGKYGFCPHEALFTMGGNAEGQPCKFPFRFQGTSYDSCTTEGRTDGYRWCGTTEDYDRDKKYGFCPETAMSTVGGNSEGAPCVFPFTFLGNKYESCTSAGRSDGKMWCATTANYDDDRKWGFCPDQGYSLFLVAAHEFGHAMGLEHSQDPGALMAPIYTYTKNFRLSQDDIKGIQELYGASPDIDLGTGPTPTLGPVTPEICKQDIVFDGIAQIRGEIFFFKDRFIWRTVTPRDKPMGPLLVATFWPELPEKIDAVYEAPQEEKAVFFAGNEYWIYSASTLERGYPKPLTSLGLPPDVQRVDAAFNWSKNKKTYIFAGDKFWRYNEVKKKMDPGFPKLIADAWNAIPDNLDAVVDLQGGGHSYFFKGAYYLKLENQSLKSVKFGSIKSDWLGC
# Sequence of Mitogen-activated protein kinase 3 (Homo sapiens) (P27361 whole entry, looked up): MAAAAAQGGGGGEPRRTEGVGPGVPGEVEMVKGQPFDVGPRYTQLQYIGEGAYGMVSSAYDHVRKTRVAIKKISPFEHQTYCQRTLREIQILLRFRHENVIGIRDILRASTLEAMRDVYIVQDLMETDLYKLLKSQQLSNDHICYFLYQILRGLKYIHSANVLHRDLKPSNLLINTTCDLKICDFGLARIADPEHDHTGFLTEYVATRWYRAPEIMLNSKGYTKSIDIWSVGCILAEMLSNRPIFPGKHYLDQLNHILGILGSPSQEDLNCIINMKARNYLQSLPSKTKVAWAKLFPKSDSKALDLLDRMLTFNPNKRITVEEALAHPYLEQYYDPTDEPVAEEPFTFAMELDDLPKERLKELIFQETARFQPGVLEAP
# Sequence of human c-Jun N-terminal Kinases (JNK2), MAPK9 (gene 5601) (P45984 whole entry, looked up): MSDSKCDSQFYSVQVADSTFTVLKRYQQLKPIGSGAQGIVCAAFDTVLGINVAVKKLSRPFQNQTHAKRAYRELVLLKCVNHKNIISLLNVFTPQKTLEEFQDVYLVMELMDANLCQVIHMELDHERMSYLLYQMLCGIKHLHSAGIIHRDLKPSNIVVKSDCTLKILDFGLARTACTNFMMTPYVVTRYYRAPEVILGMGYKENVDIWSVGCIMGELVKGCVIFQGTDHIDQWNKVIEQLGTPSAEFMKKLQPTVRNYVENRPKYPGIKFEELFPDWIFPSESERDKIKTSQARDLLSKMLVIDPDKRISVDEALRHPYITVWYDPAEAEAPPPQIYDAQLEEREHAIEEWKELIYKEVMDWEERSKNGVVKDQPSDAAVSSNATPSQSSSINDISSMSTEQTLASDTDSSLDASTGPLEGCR
# Sequence of human MAP Kinase-Activated Protein Kinase 2 (MAPKAPK2), MAPKAPK2 (gene 9261) (P49137 whole entry, looked up): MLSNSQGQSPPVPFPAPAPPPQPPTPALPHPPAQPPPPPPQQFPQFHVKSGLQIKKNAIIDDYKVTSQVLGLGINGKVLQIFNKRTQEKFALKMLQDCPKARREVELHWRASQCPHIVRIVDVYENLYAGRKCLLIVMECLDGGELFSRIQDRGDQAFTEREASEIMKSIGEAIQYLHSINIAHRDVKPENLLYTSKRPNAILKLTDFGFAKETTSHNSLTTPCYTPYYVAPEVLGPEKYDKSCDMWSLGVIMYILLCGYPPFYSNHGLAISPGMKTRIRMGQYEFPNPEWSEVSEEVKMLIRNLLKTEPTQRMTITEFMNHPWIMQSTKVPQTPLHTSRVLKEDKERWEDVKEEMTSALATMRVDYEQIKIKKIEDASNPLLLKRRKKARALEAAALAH
# Sequence of human Matrix Metalloproteinase-7 (MMP7), MMP7 (gene 4316) (P09237 whole entry, looked up): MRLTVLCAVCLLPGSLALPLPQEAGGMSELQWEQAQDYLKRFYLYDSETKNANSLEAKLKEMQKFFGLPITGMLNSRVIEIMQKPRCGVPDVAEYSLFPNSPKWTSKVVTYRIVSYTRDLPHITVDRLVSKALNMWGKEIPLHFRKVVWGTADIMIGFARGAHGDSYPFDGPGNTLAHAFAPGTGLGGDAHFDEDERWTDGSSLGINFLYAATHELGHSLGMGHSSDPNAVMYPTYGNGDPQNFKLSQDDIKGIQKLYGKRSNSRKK
# Sequence of human Matrix Metalloproteinase-9 (MMP9), MMP9 (gene 4318) (P14780 whole entry, looked up): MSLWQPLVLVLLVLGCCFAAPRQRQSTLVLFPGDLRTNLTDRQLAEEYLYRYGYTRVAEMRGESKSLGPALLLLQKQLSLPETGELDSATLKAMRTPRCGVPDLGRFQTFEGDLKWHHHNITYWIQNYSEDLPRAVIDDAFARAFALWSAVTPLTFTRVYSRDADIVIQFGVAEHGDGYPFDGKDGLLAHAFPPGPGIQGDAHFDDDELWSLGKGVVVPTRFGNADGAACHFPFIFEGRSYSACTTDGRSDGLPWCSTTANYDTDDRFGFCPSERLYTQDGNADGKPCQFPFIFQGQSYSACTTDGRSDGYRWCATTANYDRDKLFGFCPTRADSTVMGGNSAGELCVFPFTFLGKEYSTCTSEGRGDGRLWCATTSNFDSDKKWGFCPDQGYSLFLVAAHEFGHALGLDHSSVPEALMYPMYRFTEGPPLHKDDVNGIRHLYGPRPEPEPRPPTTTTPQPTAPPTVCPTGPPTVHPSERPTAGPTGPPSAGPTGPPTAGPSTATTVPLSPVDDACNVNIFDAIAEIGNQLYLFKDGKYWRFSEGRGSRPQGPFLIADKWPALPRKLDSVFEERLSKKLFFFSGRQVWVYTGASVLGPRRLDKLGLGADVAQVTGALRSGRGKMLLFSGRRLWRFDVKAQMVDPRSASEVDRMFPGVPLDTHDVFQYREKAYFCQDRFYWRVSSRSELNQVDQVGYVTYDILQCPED
# Sequence of human Mitogen-Activated Protein Kinase 1 (MAPK 1), MAPK1 (gene 5594) (P28482 whole entry, looked up): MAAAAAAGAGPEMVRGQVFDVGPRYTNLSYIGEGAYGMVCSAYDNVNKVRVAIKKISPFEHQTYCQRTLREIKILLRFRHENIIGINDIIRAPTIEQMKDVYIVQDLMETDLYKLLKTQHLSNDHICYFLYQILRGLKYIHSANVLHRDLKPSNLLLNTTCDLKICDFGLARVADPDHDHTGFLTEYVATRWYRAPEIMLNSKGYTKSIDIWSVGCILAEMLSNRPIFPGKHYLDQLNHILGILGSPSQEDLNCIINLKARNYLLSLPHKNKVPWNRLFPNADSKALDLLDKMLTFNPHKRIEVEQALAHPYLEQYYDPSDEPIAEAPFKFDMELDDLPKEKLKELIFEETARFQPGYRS
# Sequence of Histone deacetylase 3 (Homo sapiens) (O15379 whole entry, looked up): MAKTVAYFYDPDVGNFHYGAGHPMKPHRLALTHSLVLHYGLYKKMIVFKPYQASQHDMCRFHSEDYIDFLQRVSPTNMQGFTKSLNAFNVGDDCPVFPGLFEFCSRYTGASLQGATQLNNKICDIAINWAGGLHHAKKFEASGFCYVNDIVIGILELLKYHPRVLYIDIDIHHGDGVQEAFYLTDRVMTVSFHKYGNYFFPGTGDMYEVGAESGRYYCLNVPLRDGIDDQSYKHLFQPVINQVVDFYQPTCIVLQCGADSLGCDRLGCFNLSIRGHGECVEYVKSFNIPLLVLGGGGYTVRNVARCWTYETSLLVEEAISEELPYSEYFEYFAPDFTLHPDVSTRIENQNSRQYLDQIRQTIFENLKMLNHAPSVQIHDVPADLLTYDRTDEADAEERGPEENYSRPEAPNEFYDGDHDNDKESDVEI
# Sequence of human NIMA (Never In Mitosis Gene A)-Related Kinase 2 (NEK2), NEK2 (gene 4751) (P51955 whole entry, looked up): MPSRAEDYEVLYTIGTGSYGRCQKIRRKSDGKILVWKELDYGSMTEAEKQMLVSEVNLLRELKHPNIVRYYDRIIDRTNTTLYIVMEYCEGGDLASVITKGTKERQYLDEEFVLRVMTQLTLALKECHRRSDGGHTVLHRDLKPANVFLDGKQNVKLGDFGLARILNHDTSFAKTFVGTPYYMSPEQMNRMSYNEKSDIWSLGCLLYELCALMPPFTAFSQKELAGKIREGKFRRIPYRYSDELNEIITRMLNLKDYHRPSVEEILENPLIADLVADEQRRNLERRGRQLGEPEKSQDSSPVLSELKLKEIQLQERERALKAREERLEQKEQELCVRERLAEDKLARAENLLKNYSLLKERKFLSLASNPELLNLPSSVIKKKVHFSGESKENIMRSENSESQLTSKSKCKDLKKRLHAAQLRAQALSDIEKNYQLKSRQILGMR
structure (smiles),measurement,setting,value
CCCC(=NOCC)C1=C(O)CC(CC(C)SCC)CC1=O (stereo unspecified),AC50,[1],14.1 µM (active)
same,outcome,[2],inactive
CCOP(=O)(OCC)Oc1nc(Cl)c(Cl)cc1Cl,AC50,[3],25 µM (active)
same,outcome,[4],inactive
Cc1nc(N(C)C)nc(OC(=O)N(C)C)c1C,outcome,[4],inactive
Cc1c(COC(=O)[C@@H]2[C@H](/C=C(\Cl)C(F)(F)F)C2(C)C)cccc1-c1ccccc1,outcome,[5],inactive
O=C1C2CC=CCC2C(=O)N1SC(Cl)(Cl)Cl (stereo unspecified),AC50,[6],7.99 µM (active)
same,AC50,[7],16.7 µM (active)
same,outcome,[8],inactive
CC(C)C1(C)N=C(c2ncccc2C(=O)O)NC1=O (stereo unspecified),outcome,[1],inactive
COC(=O)c1c(C(F)F)nc(C(F)(F)F)c(C2=NCCS2)c1CC(C)C,outcome,[9],inactive
same,outcome,[10],inactive
CC1(C)C(C=C(Cl)Cl)C1C(=O)OC(C#N)c1cccc(Oc2ccccc2)c1 (stereo unspecified),AC50,[5],11.8 µM (active)
same,AC50,[11],4.96 µM (active)
same,AC50,[12],13.4 µM (active)
CC(C)=CC1C(C(=O)OCc2coc(Cc3ccccc3)c2)C1(C)C (stereo unspecified),AC50,[9],6.48 µM (active)
same,outcome,[11],inactive
CCNP(=S)(OC)O/C(C)=C/C(=O)OC(C)C (stereo unspecified),outcome,[13],inactive
same,AC50,[3],19.5 µM (active)
Clc1nc(Cl)nc(Nc2ccccc2Cl)n1,outcome,[6],inactive
same,outcome,[14],inactive
same,outcome,[13],inactive
same,outcome,[2],inactive
same,outcome,[5],inactive
same,AC50,[9],7.57 µM (active)
N#CN=C1SCCN1Cc1ccc(Cl)nc1,outcome,[9],inactive
same,outcome,PPP2CA (gene 5515),inactive
COP(=S)(OC)Oc1ccc([N+](=O)[O-])c(C)c1,outcome,[3],inactive
COP(=S)(OC)SCn1nnc2ccccc2c1=O,outcome,[7],inactive
same,outcome,[13],inactive
same,outcome,[12],inactive
same,AC50,[4],4.85 µM (active)
CCC(C)n1c(=O)[nH]c(C)c(Br)c1=O (stereo unspecified),AC50,[3],25 µM (active)
CN=C=S,outcome,[5],inactive
Nc1c(Cl)c(Cl)nc(C(=O)O)c1Cl,outcome,[8],inactive
CCCN(CC)CC1COC2(CCC(C(C)(C)C)CC2)O1 (stereo unspecified),outcome,[13],inactive
N#Cc1c(Cl)cccc1Cl,outcome,[13],inactive
O=C(O)c1c(Cl)ccc2cc(Cl)cnc12,outcome,[15],inactive
N#Cc1c[nH]cc1-c1cccc2c1OC(F)(F)O2,outcome,[16],inactive
COC(=O)NS(=O)(=O)c1ccc(N)cc1,outcome,[8],inactive
same,outcome,[13],inactive
COC(=O)NC(=S)Nc1ccccc1NC(=S)NC(=O)OC,outcome,[12],inactive
same,outcome,[3],inactive
CCOC(=O)C(C)OC(=O)c1cc(Oc2ccc(C(F)(F)F)cc2Cl)ccc1[N+](=O)[O-] (stereo unspecified),AC50,[5],15.3 µM (active)
same,outcome,[11],inactive
CS(=O)(=O)c1ccc(C(=O)C2C(=O)CCCC2=O)c([N+](=O)[O-])c1,AC50,[11],1.59 µM (active)
CN/C(=N\[N+](=O)[O-])NCc1cnc(Cl)s1,AC50,[17],22.2 µM (active)
Nc1cnn(-c2ccccc2)c(=O)c1Cl,outcome,[18],inactive
COC(=O)N(C(=O)N1CO[C@@]2(C(=O)OC)Cc3cc(Cl)ccc3C2=N1)c1ccc(OC(F)(F)F)cc1,AC50,[11],9.53 µM (active)
same,outcome,[19],inactive
CCN(CC)C(=O)C(C)Oc1cccc2ccccc12 (stereo unspecified),outcome,[12],inactive
CCN(CC)c1nc(C)cc(OP(=S)(OC)OC)n1,outcome,[9],inactive
same,outcome,[12],inactive
same,AC50,[3],25 µM (active)
CC(C)Nc1nc(Cl)nc(NC(C)C)n1,AC50,[3],1 µM (active)
same,outcome,[4],inactive
CC(C)(C)C(=O)C(Oc1ccc(Cl)cc1)n1cncn1 (stereo unspecified),outcome,[13],inactive
Cn1c(-c2ccccc2)cc(-c2ccccc2)[n+]1C,outcome,[19],inactive
Cc1cnc(C2=NC(C)(C(C)C)C(=O)N2)c(C(=O)O)c1 (stereo unspecified),outcome,[14],inactive
same,outcome,[2],inactive
same,outcome,[4],inactive
